tim23-1 inh: inhibits growth of tim23-1 mutant yeast; S. cerevisiae tim23-1 growth, BacTiter-Glo luminescence, 24 h; inhibition, % at 20 µM; hit rate 1.3% among 330,000;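 active means growth inhibition of the mutant yeast at or above 50%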;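 further: temperature-sensitive mutant grown at 25 °C; plate controls were DMSO-treated mutant yeast for no effect and medium wells lacking yeast for full effect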
PfHsp90 yeast 2: reduces growth (ATP signal) of yeast expressing P. falciparum Hsp90. S. cerevisiae expressing PfHsp90, BacTiter-Glo ATP, 48 h; yeast lacking PDR1 and PDR3 efflux regulators. inhibition, % at 9.4 µM. AID 504621. hit rate 0.32% among 310,000;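 active means every replicate shows inhibition above about 80%, whatever the replicate mean, limit read from the data; inconclusive means mean inhibition reaches the set limit but some replicate falls short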;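 further: 0% = DMSO neutral controls and 100% = 20 µM radicicol positive controls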
tim10-1 inh: growth inhibitors of tim10-1 mutant yeast; hit rate 2.2% among 330,000; S. cerevisiae tim10-1 ts strain growth, BacTiter-Glo, 24 h; AID 463190; inhibition, % at 20 µM;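 active means inhibition of at least 40%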;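 further: mutant grown at 25 °C; 0% = DMSO wells with yeast and 100% = wells holding no yeast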
SKKanGAS inh: inhibitors of SKKanGAS S. pyogenes growth in kanamycin (SK-promoter or general growth effect) | BacTiter-Glo, 6 h | inhibition, % at 7.5 µM | hit rate 1.3% among 300,000 | AID 1662;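 active means mean replicate score, as percent of positive control median, at least 50; inconclusive means mean below 50 but one replicate at or above 50; inactive means mean and every replicate below 50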;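 further: strain carries kanamycin resistance gene driven by streptokinase promoter and grows in 40 µg/ml kanamycin; loss of luminescence reflects streptokinase promoter inhibition or plain growth inhibition; 0% = median of DMSO wells and 100% = positive control at its reference dose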
TIM10 inh: inhibits growth of TIM10 yeast strain | S. cerevisiae TIM10 strain growth, BacTiter-Glo luminescence, 24 h | inhibition, % at 10 µM | hit rate 1.4% among 330,000;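 active means inhibition of 40% or more at the single tested concentration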;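 further: wild-type TIM10 isogenic control strain grown at permissive 25 °C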
NALP3 yeast inh: inhibitors of NALP3 inflammasome in yeast. Yeast reconstituted NLRP3/ASC/caspase-1, beta-gal luminescence, 24 h. hit rate 0.39% among 330,000. inhibition, % at 10 µM;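 active means inhibition of 50% or more; inactive means inhibition below 50%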;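 further: plate controls were induced DMSO wells for no effect and uninduced yeast grown without galactose for full effect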
tim10-1 conf: confirmation of tim10-1 mutant yeast growth inhibitors | shares compounds with tim10-1 inh | S. cerevisiae tim10-1 ts strain growth, BacTiter-Glo, 24 h | inhibition, % at 20 µM | hit rate 56% among 7,400;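 active means inhibition of yeast growth at or above a set limit in either of two repeat tests at 20 µM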;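 further: tim10-1 mutant grown at permissive 25 °C to find synthetic lethal compounds; 0% = DMSO yeast wells and 100% = medium wells without yeast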
tim10 confirm: TIM10 yeast growth inhibition, confirmed | shares compounds with TIM10 inh | S. cerevisiae tim10 strain growth, BacTiter-Glo luminescence, 24 h | inhibition, % at 10 µM | hit rate 63% among 4,600 | AID 463215;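 active means inhibition of yeast growth at or above a set limit in either of two replicates at 10 µM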;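 further: this counterscreen used the strain with wild-type TIM10; 0% = yeast with DMSO and 100% = medium wells lacking yeast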
tim23-1 conf: confirmation of tim23-1 mutant yeast growth inhibitors. AID 463218. inhibition, % at 20 µM. S. cerevisiae tim23-1 growth, BacTiter-Glo luminescence, 24 h. shares compounds with tim23-1 inh. hit rate 83% among 4,400;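 active means inhibition above about 39% in either of two replicate wells at 20 µM, limit read from the data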;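 further: temperature-sensitive tim23-1 mutant grown at 25 °C; 0% = DMSO wells with yeast and 100% = medium wells without yeast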
* hit, by the source's call; ? = inconclusive; nt = no result shown. Sampled rows, rich in hits. Any-hit rate of the full collection: about 4.5%.

SMILES | tim23-1 inh | PfHsp90 yeast 2 | tim10-1 inh | SKKanGAS inh | TIM10 inh | NALP3 yeast inh | tim10-1 conf | tim10 confirm | tim23-1 conf
COC(=O)c1ccc2c(c1)C(C)(C)C(/C=C/c1ccc(O)cc1)=[N+]2C | 73* | 42 | 67* | 3 | 56* | 25 | 64* | 55* | 68*
CCOc1ccc(-c2nc3n(c(=O)c2C#N)CCS3)cc1 | -15 | 3 | 31 | 23 | 22 | -8 | nt | nt | nt
Cc1cc(C)c(S(=O)(=O)c2ccccc2)c(OC(=O)c2ccc(Cl)cc2Cl)n1 | 74* | 19 | 46* | nt | 52* | 3 | 42* | -8 | 76*
COc1ccc(CCNC(=O)c2c(O)c3cccc4c3n(c2=O)CC4)cc1OC | 53* | 11 | 43* | -3 | 57* | 17 | -36 | 30* | 45*
O=C(OC1CCCCC1=O)c1cccc(S(=O)(=O)N2CCOCC2)c1 (configuration not stated) | 5 | -6 | -9 | -4 | 9 | 19 | nt | nt | nt
CCCc1[nH][nH]c(=O)c1C(c1ccccc1)C(C#N)C#N (configuration not stated) | 38 | nt | 20 | 0 | 27 | 14 | nt | nt | nt
Cc1cc(C)nc(S/C=C/C(=O)c2ccc(F)cc2)n1 | 56* | nt | 41* | 4 | 48* | 43 | 28 | 39* | 46*
N/C(=C\C(=O)c1cc(Cl)ccc1O)C(Cl)(Cl)Cl | 73* | -22 | 40* | -10 | 42* | -16 | 48* | 31 | 37
N#Cc1ccc(OCC(=O)NCCCn2ccnc2)cc1 | -20 | -23 | -9 | nt | -17 | 7 | nt | nt | nt
N#Cc1c(N2CCCC2)nc(N)c2c(N)nc(N3CCCC3)cc12 | 81* | 11 | 60* | 5 | 43* | -6 | 54* | 31* | 89*
O=C(N/N=C/c1ccco1)c1ccccc1OCc1ccccc1Cl | 51* | -3 | 44* | -3 | 42* | 9 | 41* | 38* | 48*
CCCN(CC(=O)Nc1ccc(F)c(F)c1F)C(=O)c1ccc2c(=O)n3c(nc2c1)CCC3 | -3 | 8 | -5 | 1 | -4 | -2 | nt | nt | nt
Cc1noc(/C=C/c2ccccn2)c1[N+](=O)[O-] | 62* | -56 | 53* | -2 | 51* | 29 | 62* | 58* | 54*
NS(=O)(=O)c1ccc(Nc2c([N+](=O)[O-])cncc2[N+](=O)[O-])cc1 | 0 | 7 | -3 | 6 | -3 | 19 | nt | nt | nt
C=C(C)C(=O)OC1(C(F)(F)F)Oc2cc(C)ccc2NC1=O (configuration not stated) | 66* | nt | 56* | -5 | 48* | 13 | 52* | 41* | 78*
CCOc1ccccc1Nc1ncnc2ccc(Br)cc12 | 13 | -5 | 12 | -6 | 6 | 1 | nt | nt | nt
CCOc1ccc(OCCOC(=O)C2CCN(S(=O)(=O)c3ccc(C)c(C)c3)CC2)cc1 | 4 | 15 | 1 | 3 | 4 | 12 | nt | nt | nt
C=CCn1c(N)cc(=O)nc1SC(CC)C(=O)Nc1ccc(C(C)=O)cc1 (configuration not stated) | -1 | -3 | -90 | 4 | -19 | 4 | nt | nt | nt
Nc1nonc1-n1nnc(C(=O)N/N=C/c2cc(Br)ccc2O)c1CNc1ccccc1 | 51* | 40 | 61* | 108* | 48* | 13 | -6 | 54* | 54*
Cc1ccc(C)c2c1[nH]c1ccc([N+](=O)[O-])cc12 | 68* | -36 | 50* | 31 | 39 | 12 | 31* | nt | 51*
CCOC(=O)C1=C(Cc2ccc(C)cc2)C(=O)c2ccccc2C1=O | 61* | nt | 62* | 64* | 57* | -14 | 68* | 67* | 60*
COc1ccc(N=Nc2c(C)[nH][nH]c2=O)cc1 | 8 | -3 | 36 | -7 | 0 | 24 | nt | nt | nt
Cc1cccc(N2CCN(C(=S)NCc3ccco3)CC2)c1C | 53* | -41 | 55* | 22 | 20 | 20 | 48* | nt | 43*
O=C1N2c3ccccc3CCc3cccc(c32)C1(O)C(F)(F)F (configuration not stated) | 51* | -2 | 47* | -3 | 30 | -35 | 44* | nt | 55*
CC(C)(C)OC(=O)N/N=C\c1ccc([N+](=O)[O-])s1 | 78* | 17 | 75* | 12 | 58* | 25 | 50* | 71* | 64*
SMILES | tim23-1 inh | PfHsp90 yeast 2 | tim10-1 inh | SKKanGAS inh | TIM10 inh | NALP3 yeast inh | tim10-1 conf | tim10 confirm | tim23-1 conf
O=C(NC1CCCCCCC1)c1ccccc1O | 65* | 14 | 46* | 10 | 49* | 24 | 34* | 46* | 60*
O=C(c1noc2c1CSc1ccccc1-2)N1CCN(c2ccc(Cl)cc2)CC1 | 4 | 0 | 10 | 8 | 5 | 5 | nt | nt | nt
O=C(CCC(=O)Nc1ccc(Cl)cc1Cl)N/N=C/c1ccc([N+](=O)[O-])o1 | 92* | nt | 64* | 17 | 45* | 15 | 43* | 51* | 88*
COc1ccc(C(=O)Nn2c(CC(C)C)nc3cc(Cl)ccc3c2=O)c(OC)c1 | 18 | -31 | 8 | 4 | -14 | 8 | nt | nt | nt
CCOC(=O)N/N=C\c1ccc([N+](=O)[O-])s1 | 87* | 17 | 53* | -4 | 32 | 20 | 38* | nt | 66*
O=C(Nc1ccc2c(c1)OCCO2)NC12CC3CC(CC(C3)C1)C2 | 59* | -10 | 51* | -9 | 47* | 1 | 43* | 31 | 43*
Cc1cccc(C(=O)O/N=C2/CC3CCC2(C)C3(C)C)c1 (configuration not stated) | 59* | 22 | 50* | 2 | 65* | 8 | 65* | 70* | 66*
O=C(NCCCc1ccccc1)Nc1cccc(Cl)c1 | 57* | 6 | 44* | -10 | 46* | 27 | 24 | -11 | 66*
c1ccc(-c2cnnc(-c3ccccn3)n2)cc1 | -5 | 10 | -23 | -1 | -35 | 14 | nt | nt | nt
S=C(N/N=C/c1cccs1)NC1CC2CCC1C2 (configuration not stated) | 72* | 5 | 48* | 43 | 50* | 23 | 46* | 60* | 58*
COc1ccc(C(CNC(=O)C2CC(=O)N(Cc3ccccc3)C2)N2CCOCC2)cc1 (configuration not stated) | -15 | 17 | -16 | nt | 3 | 20 | nt | nt | nt
COCCCNC(=S)N1CCN(c2nc(C)nc3sc4c(c23)CCCC4)CC1 | 31 | -2 | 6 | 12 | 20 | 12 | nt | nt | nt
